Each structure is given as a SMILES string. The campaign covered roughly 39,000 compounds. About 1,500 (3.8%) were called active. This excerpt belongs to a sample that is enriched for actives.

This test concerns HSkMC (human skeletal muscle cells). Briefly: cytotoxicity call (relative viability < 0.9). The following applies: 10 µM.
As for `COc1ccc(C#Cc2ccc([C@H]3[C@@H](CO)N4CCCCN(S(=O)(=O)c5cn(C)cn5)C[C@H]34)cc2)cc1`, the cytotoxicity call was “active”.
On to `C[C@H]1CN([C@@H](C)CO)C(=O)Cc2cc(NS(=O)(=O)c3ccc(Cl)cc3)ccc2O[C@@H]1CN(C)Cc1ccc(Cl)c(Cl)c1`, for which the cytotoxicity call is “inactive”.
Consider `C[C@@H]1CCCCO[C@H](CN(C)C(=O)Nc2ccc(F)cc2)[C@@H](C)CN([C@H](C)CO)C(=O)c2cc(NC(=O)CCC(F)(F)F)ccc2O1`, for which the cytotoxicity call is “inactive”.
In the case of `CCC(CCC(C)C1CCC2C3CC=C4CC(O)CCC4(C)C3CCC12C)C(C)C` (stereo not drawn) [beta-SITOSTEROL ], the cytotoxicity call is “inactive”.
For `C[C@@H]1CCCCO[C@@H](CN(C)S(=O)(=O)c2cccs2)[C@@H](C)CN([C@H](C)CO)C(=O)c2cc(NC(=O)Nc3ccc4c(c3)OCO4)ccc2O1`, the cytotoxicity call was “inactive”.
In the case of `C[C@H]1CN([C@@H](C)CO)C(=O)Cc2cc(NC(=O)Nc3ccc(F)cc3)ccc2O[C@H]1CN(C)CC1CCCCC1`, the cytotoxicity call was “active”.
For `Cc1ccc(S(=O)(=O)Nc2ccc3c(c2)C(=O)N([C@H](C)CO)C[C@H](C)[C@H](CN(C)Cc2ccc(-c4ccccc4)cc2)O3)cc1`, the cytotoxicity call was “active”.
`O=C(O)C[C@@H]1CC[C@H]2[C@@H](COC[C@H](O)CN2S(=O)(=O)c2ccc(F)cc2)O1`: the cytotoxicity call was “inactive”.
Turning to `C[C@@H]1CCCCO[C@H](CN(C)C(=O)c2ccncc2)[C@@H](C)CN([C@@H](C)CO)C(=O)c2cc(NC(=O)NC3CCCCC3)ccc2O1`, the cytotoxicity call is “inactive”.
In the case of `C[C@@H]1CN([C@@H](C)CO)C(=O)Cc2cc(NC(=O)Nc3ccc(C(F)(F)F)cc3)ccc2O[C@@H]1CN(C)C(=O)Nc1cccc2ccccc12` it was “active”; in that of `Cc1ccc(S(=O)(=O)Nc2ccc3c(c2)C(=O)N([C@H](C)CO)C[C@H](C)[C@@H](CN(C)Cc2ccc(Oc4ccccc4)cc2)O3)cc1`, “inactive”.
Turning to `Cc1noc(C)c1S(=O)(=O)Nc1ccc2c(c1)CC(=O)N([C@@H](C)CO)C[C@H](C)[C@H](CN(C)Cc1ccccc1)O2`, the cytotoxicity call was “inactive”.
As for `Cc1noc(C)c1NC(=O)Nc1ccc2c(c1)C(=O)N([C@@H](C)CO)C[C@@H](C)[C@@H](CN(C)Cc1ccc(Oc3ccccc3)cc1)O2`, the cytotoxicity call was “inactive”.
Turning to `COc1ccc(CN(C)C[C@@H]2Oc3c(NC(=O)c4cnccn4)cccc3C(=O)N([C@H](C)CO)C[C@H]2C)cc1`, the cytotoxicity call was “inactive”.
Regarding `Cc1noc(C)c1NC(=O)Nc1ccc2c(c1)C(=O)N([C@H](C)CO)C[C@@H](C)[C@@H](CN(C)Cc1ccc3c(c1)OCO3)OCCCC[C@@H](C)O2`, the cytotoxicity call is “inactive”.
As to `Cc1ccc(S(=O)(=O)N(C)C[C@@H]2Oc3ccc(NS(=O)(=O)c4cccs4)cc3CC(=O)N([C@@H](C)CO)C[C@@H]2C)cc1`, the cytotoxicity call is “inactive”.
Turning to `C[C@H](CO)N1C[C@H](C)[C@H](CN(C)Cc2ccc(Cl)c(Cl)c2)Oc2ccc(NS(=O)(=O)c3ccccc3)cc2CC1=O`, the cytotoxicity call was “inactive”.
With `Cc1cc(O[C@@H](CCC(F)(F)F)c2ccc(C(=O)NCCC(=O)O)cc2)cc(C)c1-c1ccc(C(C)(C)C)cc1`, the cytotoxicity call is “active”.
Consider `C[C@@H]1CN([C@@H](C)CO)C(=O)c2cc(NC(=O)NC3CCCCC3)ccc2O[C@@H]1CN(C)C(=O)Nc1cccc2ccccc12`, for which the cytotoxicity call was “active”.
In the case of `Cc1ccc(S(=O)(=O)Nc2ccc3c(c2)CC(=O)N([C@H](C)CO)C[C@H](C)[C@H](CN(C)C(=O)Nc2cccc4ccccc24)O3)cc1` it was “inactive”; in that of `O=C(N[C@@H](c1ccccc1)c1ccc2ccccc2n1)C1CCN(CCOc2ccc(Cl)cc2)CC1`, “inactive”.
With `COc1ccc(NC(=O)Nc2ccc3c(c2)CC(=O)N([C@@H](C)CO)C[C@H](C)[C@H](CN(C)Cc2ccc(Cl)c(Cl)c2)O3)cc1`, the cytotoxicity call is “active”.
Next, `CCS(=O)(=O)N1C[C@]2(CN(C2)C(=O)Nc2c(noc2C)C)c2c(n(c3cc(ccc23)OC)C)[C@H]1CO`: “inactive”; `O=C(C[C@H]1CC[C@@H]2[C@H](COC[C@H](O)CN2Cc2ccccc2F)O1)N[C@H]1CCN(Cc2ccccc2)C1`: “inactive”.
Next, `COc1ccc(-c2oc3cc(O[C@@H]4O[C@@H](C)[C@H](O)[C@@H](O)[C@H]4O)cc(O)c3c(=O)c2O[C@@H]2O[C@H](CO)[C@@H](O)[C@H](O)[C@H]2O)cc1`: “inactive”.
As for `C[C@@H]1CN([C@@H](C)CO)C(=O)Cc2cc(NC(=O)Nc3cccc4ccccc34)ccc2O[C@@H]1CN(C)Cc1ccncc1`, the cytotoxicity call is “inactive”.
In the case of `Cc1noc(C)c1S(=O)(=O)Nc1ccc2c(c1)C(=O)N([C@@H](C)CO)C[C@@H](C)[C@@H](CN(C)S(=O)(=O)c1cn(C)cn1)OCCCC[C@@H](C)O2`, the cytotoxicity call was “inactive”.
For the compound `C[C@H]1CN([C@@H](C)CO)C(=O)c2cccc(NC(=O)c3nc4ccccc4s3)c2O[C@H]1CN(C)S(=O)(=O)c1cn(C)cn1`, the cytotoxicity call was “active”.
In the case of `C[C@@H]1CN([C@H](C)CO)C(=O)Cc2cc(NC(=O)Nc3ccc(F)cc3)ccc2O[C@H]1CN(C)Cc1ccc(Oc2ccccc2)cc1` it was “active”; in that of `Cc1cccc2ccccc12`, “inactive”; in that of `C[C@@H]1CCCCO[C@@H](CN(C)C(=O)CCC(F)(F)F)[C@@H](C)CN([C@@H](C)CO)C(=O)c2cc(NC(=O)c3ccccc3)ccc2O1`, “inactive”.
In the case of `C[C@@H]1CN([C@@H](C)CO)C(=O)c2cc(NC(=O)CCC(F)(F)F)ccc2O[C@H]1CN(C)C(=O)Nc1cccc2ccccc12`, the cytotoxicity call is “inactive”.
In the case of `Cc1noc(C)c1NC(=O)N(C)C[C@@H]1Oc2ccc(NS(=O)(=O)c3cccs3)cc2CC(=O)N([C@@H](C)CO)C[C@H]1C`, the cytotoxicity call is “inactive”.
Consider `C[C@H](CCC(=O)O)[C@H]1CC[C@H]2[C@@H]3CC=C4C[C@@H](O)CC[C@]4(C)[C@H]3CC[C@]12C` [3beta-HYDROXYCHOL-5-ENIC ACID ], for which the cytotoxicity call was “inactive”.
`C[C@@H]1CN([C@@H](C)CO)C(=O)c2cc(C#Cc3ccccc3F)cnc2O[C@H]1CN(C)C(=O)c1ccc2c(c1)OCO2`: the cytotoxicity call was “inactive”.
In the case of `Cc1ccccc1S(=O)(=O)N1C[C@H](O)COC[C@H]2O[C@@H](CC(=O)NCc3ccccc3Cl)CC[C@@H]21` it was “inactive”; in that of `CCCCC1C(=O)N(c2ccccc2)N(c2ccc(O)cc2)C1=O` (stereo not drawn), “inactive”.
Take `CC(C)CCC[C@@H](C)[C@H]1CC[C@H]2[C@@H]3C[C@@H](O)[C@@]4(O)C[C@@H](O)CC[C@]4(C)[C@H]3CC[C@]12C` [CHOLESTAN-3beta,5alpha,6beta-TRIOL ]: the cytotoxicity call is “active”.
Turning to `Cc1ccc(S(=O)(=O)Nc2ccc3c(c2)C(=O)N([C@H](C)CO)C[C@H](C)[C@H](CN(C)S(C)(=O)=O)O3)cc1`, the cytotoxicity call was “inactive”.
As for `C=CC[C@H](CC(=O)N[C@@H](CO)Cc1ccccc1)C(=O)N[C@@H](COC(=O)[C@@H](CC=C)Cc1ccc(F)cc1)Cc1c[nH]c2ccccc12`, the cytotoxicity call was “inactive”.
Regarding `O=C1CN(S(=O)(=O)Cc2ccccc2)C[C@@H]2[C@H](c3ccc(C#Cc4cccc(F)c4)cc3)[C@H](CO)N12`, the cytotoxicity call is “inactive”.
As to `C[C@@H]1CN([C@@H](C)CO)C(=O)c2cc(NC(=O)Nc3ccccc3)ccc2O[C@@H]1CN(C)Cc1ccc(Oc2ccccc2)cc1`, the cytotoxicity call is “active”.
In the case of `C[C@@H]1CN([C@@H](C)CO)C(=O)c2cc(NC(=O)Nc3ccc(F)cc3)ccc2O[C@@H](C)CCCCO[C@@H]1CN(C)C(=O)CCCN(C)C` it was “inactive”; in that of `C[C@@H]1CN([C@H](C)CO)C(=O)Cc2cc(NC(=O)Nc3ccc(F)cc3)ccc2O[C@@H]1CN(C)Cc1ccc(Oc2ccccc2)cc1`, “active”.

(Values after the antibiotic and cytotoxicity screens of Wong et al. (2023).)
